Cycloheximide cs = counter-screen for Shiga toxin inhibitors: cycloheximide protein synthesis inhibition | cell reporter, cycloheximide protein synthesis inhibition counterscreen | max response, % | 300,000 tested, 12% active | AID 2314; in the data active means max response mostly above about 13%, no sharp cut-off; inactive means mostly below about 14%; further: read at 38.3 µM for the half of the compounds with a filed dose; 0% is about no effect
Pf growth 48h = inhibits P. falciparum growth in the first generation, 48 h. AID 504832. 310,000 tested, 5.9% active. P. falciparum luciferase growth in erythrocytes, 48 h. Potency, µM (top dose mostly 28.7 µM), inactives show top-dose activity change, negative = inhibition, actives largely listed as inhibitors; further: potency means the concentration at half of the fitted maximal effect; on the % scale 0 is the no-effect control and ±100 the full control effect
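Luciferase-expressing P. falciparum in infected erythrocytes (2% hematocrit, 0.1% parasitemia final) in RPMI 1640/0.5% Albumax were exposed to compound for 48 hours at 37 C, 5% CO2; growth read as luminescence.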
Shiga toxin inh = inhibitors of Shiga toxin in Vero cells; Vero cells, Shiga toxin protein synthesis inhibition reporter; inhibition, % at 38.7 µM; 290,000 tested, 9.2% active; in the data active means inhibition mostly above about 28%, no sharp cut-off; inactive means mostly below about 43%; further: 0% is about no effect
Pf growth 96h = inhibits malaria parasite growth, 96 h. AID 504834. P. falciparum luciferase reporter growth, 96 h. 320,000 tested, 6.9% active. Potency, µM (titrated, usually from 28.7 µM), for the others: at the highest dose activity change, negative = inhibition, hits mostly inhibitors; further: potency means the concentration at half of the fitted maximal effect; on the % scale 0 is the no-effect control and ±100 the full control effect
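Erythrocytes infected with luciferase-expressing P. falciparum were dispensed at 2% hematocrit and 0.05% parasitemia (final), then incubated with compounds 96 hours at 37 C in 5% CO2. Luminescence after detection reagent addition reported growth.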
NS1 function inh = blocks influenza NS1 protein function; Potency, µM (doses to about 46.1 µM), without a hit: at the highest dose activity, positive = more growth; 270,000 tested, 0.4% active; calls by dose curve; further: potency means the concentration at half of the fitted maximal effect; actives are rising curves; nearly all actives have a fitted effect of over 50% in size
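Compounds were scored for reversing the slow growth caused by influenza A NS1 in S. cerevisiae, measured by optical density at 600 nm. Assay medium contained 2% galactose at pH 6.0; NS1-free yeast of the same strain were the positive control.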
Starred values were filed as active, the others as inactive; i = inactive; u = inconclusive; x = no result given; + = active, no number; [ ] = dose if it differs, or a comment. This is a sample that favours compounds with a hit; in the whole collection about 21% have one here. Unless noted, the call rests on the fitted dose curve; in most records, active means well fitted inhibition curve with a large enough effect; inconclusive means small, poorly fitted or top-dose-only effect, or another doubt; inactive means no such curve, though single readings can be large or run the other way.

SMILES | Cycloheximide cs | Pf growth 48h | Shiga toxin inh | Pf growth 96h | NS1 function inh
CCCC/C(C)=N/NC(=O)Nc1ccccc1 | 18.0* | 5.2% | 40.6* | 22.8% | 9.6%
CCc1ccc(S(=O)(=O)/N=C2\C=C(Nc3ccc(O)cc3)C(=O)c3ccccc32)cc1 | 17.0* | 0.738µM* | 37.1 | u | 3.2%
CCN(Cc1cn2cccnc2n1)C1CCCCC1 | -4.1 | -3.0% | 12.6 | 27.6% | x
CS(=O)(=O)Nc1ccc(C(=O)NCCSCc2ccccc2)cc1 | -0.6 | u | -8.4 | 13.1µM* | 5.9%
Cc1ccc(C(=O)Nc2ccc(C(=O)N3CCCCC3)cc2)o1 | 26.4* | 31.8% | 52.1* | -1.0% | 5.4%
COc1cc(C2/C(=C(\O)c3ccc4c(c3)OCCO4)C(=O)C(=O)N2c2nnc(C)s2)cc(OC)c1OC (configuration not stated) | -4.0 | 29.0% | -1.7 | -6.7% | 18.1%
Cn1c(C(=O)NCc2ccc3c(c2)OCO3)cc2sccc21 | 6.5 | x | 3.7 | x | -2.3%
COc1ccc(S(=O)(=O)N2CCC(C(=O)N3CCN(C)CC3)CC2)cc1OC | -7.9 | 21.0% | -0.9 | 3.3% | 2.6%
O=C(c1cc2c(s1)-c1ccccc1OC2)N1CCC2(CC1)OCCO2 | 39.8* | 212.5% | 38.6* | -19.8% | -5.4%
COC(=O)CCc1c(C)nn(-c2ccccc2)c1C | 25.2* | 19.0% | 63.7* | x | -12.7%
CCN1C(=O)/C(=C2/C=Cc3ccccc3N2C)OC1=S | 37.4* | x | 44.1 | 5.9% | -111.3%
O=C(O)c1ccc(N/N=C/c2cccc(C(F)(F)F)c2)cc1 | 55.3* | 252.1% | 84.5* | -22.3% | -81.3%
COc1ccccc1OCCNC(=O)c1cccc(S(=O)(=O)N2CCN(Cc3ccccc3)CC2)c1 | x | u | x | -26.4% | x
Cc1nc(-c2ccc(NC(=O)CC(C)C)cc2)cs1 | 37.8* | 152.3% | + | 63.2% | -2.7%
Cc1ccc(NC(=O)COC(=O)c2ccc(Cl)cc2)cc1S(=O)(=O)N(C)C | -2.5 | u | 17.6 | 0.4% | 5.9%
CCOc1ccc(NC(=O)CN(C)C(=O)c2ccc(COc3ccccc3)cc2)cc1OCC | x | u | x | 35.4% | x
CNCc1ccccc1Sc1ccc(O)c(O)c1 | -1.5 | -21.9% | -2.4 | -26.9% | 10.8%
NS(=O)(=O)c1ccc(NC(=O)/C=C/c2ccco2)cc1 | 13.0 | 11.3% | 22.0 | 33.3% | x
O=C(NC(=S)Nc1cccc(F)c1)c1cccc([N+](=O)[O-])c1 | 19.7* | -32.4% | 67.0* | 38.2% | -3.6%
COCC(=O)N1CCC(Oc2ccc(C(=O)N3C[C@@H]4CCC[C@H]3C4)cc2)CC1 | 2.0 | u | 2.2 | -5.7% | -2.6%
COc1ccc(NC(=O)COc2nsnc2N2CCCCC2)cc1 | -1.6 | 7.3% | 2.5 | u | -7.8%
COc1cc(C(=O)NCC(C)(C)CNC(=O)c2cc(OC)c(OC)c(OC)c2)cc(OC)c1OC | 1.3 | u | -11.3 | 45.8% | -17.3%
CN(C)/C(=N\S(=O)(=O)c1ccc(Br)cc1)c1ccccc1 | 0.4 | 2.3% | -17.6 | -3.5% | 6.5%
O=C(Nc1ccc2c(c1)OCO2)N1CCCC1 | 9.1 | -4.1%[5.75 µM] | 55.4* | 24.2% | x
O=C(O)CSCCn1cccn1 | -7.1 | 23.1% | -11.2 | 13.1µM* | -3.1%
SMILES | Cycloheximide cs | Pf growth 48h | Shiga toxin inh | Pf growth 96h | NS1 function inh
CC1=Nc2ccccc2N=C(NC(=O)/C=C/C(=O)O)C1c1ccccc1 (configuration not stated) | 40.3* | 55.0% | 77.3* | 47.2% | 1.4%
CC(C)(CO)Cc1cc(C(C)(C)C)c(O)c(C(C)(C)C)c1 | x | u | x | u | -31.2%
O=C(CNc1cccc(Cl)c1)c1ccc(Br)cc1 | 12.1 | 8.8% | 8.1 | 0.0% | -34.1%
C=CCOc1c(Br)cc(CNc2ccc(NC(=O)C(C)C)c(OC)c2)cc1OCC | 34.3* | 9.28µM* | 9.6 | u | 4.7%
O=C(Nc1ccc(Cl)cc1Cl)c1cccc(N2C(=O)C=CC2=O)c1 | 2.7 | 3.6% | -2.8 | 48.8% | -73.5%
COc1ccc(-c2nnc3n2N=C(c2ccc(OC)cc2OC)CS3)cc1 | 7.2 | x | -10.3 | x | x
CSc1nsc(SCC(=O)Nc2ccc(F)cc2F)n1 | 32.4* | 85.9% | 52.2* | 23.2% | -3.7%
CC1CCN(C(=O)COC(=O)c2n[nH]c3ccccc23)CC1 | 41.0* | 277.5% | 79.3* | 383.4% | -9.8%
Cc1[nH]c2ccccc2c1C(=O)COC(=O)c1cccc(S(=O)(=O)N2CCCCC2)c1 | -4.0 | u | 1.0 | u | -5.1%
Cc1ccc(NC(=O)c2cc3c(s2)CCCC3)cc1 | 54.0* | 206.8% | 103.6* | 195.7% | x
COc1ccc(C(C(=O)NCC2CCCO2)N(C(=O)c2snc(C(N)=O)c2N)c2ccccc2C)cc1OC (configuration not stated) | 9.0 | 11.7µM* | -13.6 | 34.0% | 28.7%
O=C(Cc1ccccc1)NC(=S)Nc1ccc2oc(-c3ccccc3)nc2c1 | 1.5 | 63.2% | 15.9 | u | 1.5%
COC(=O)c1c(-n2c(C)cc(C=O)c2C)sc2c1CCCC2 | 16.4 | 10.4µM* | 95.7 | u | -3.1%
CC(C)(Cl)C1Cc2cc3ccc(=O)oc3cc2O1 (configuration not stated) | 30.5* | 95.2% | 47.0* | 155.9% | -3.7%
COc1ccc(CCN(C)C2CCCN(S(=O)(=O)c3ccccc3F)C2)cc1OC (configuration not stated) | -1.9 | u | -11.4 | 13.1µM* | -0.8%
Cc1ccc(N2CC(O)=C(c3ccccc3)C2=N)cc1 | 17.7* | 22.6% | 24.2 | 59.7% | x
COc1ccc(NC(=O)C2CCN(C(=O)[C@@H]3Cc4ccccc4CN3)CC2)cc1 | 33.3* | 18.6% | 13.0 | 6.0% | 9.0%
COc1ccc(CCN2CC(C(=O)N(C)C3CCOCC3)CCC2=O)cc1 (configuration not stated) | 18.0 | u | 16.6 | -23.4% | -8.1%
CC(C)c1ccc2[nH]c(O)c(N=NC(=O)c3cccc(S(=O)(=O)N4CCCCC4)c3)c2c1 | -3.7 | u | -1.2 | 9.28µM* | 18.3%
Cc1ccc(-n2nc(C(=O)O)c(O)cc2=O)cc1 | -1.9 | 6.3% | 3.4 | -1.3% | 3.9%
CCOCCn1c(=NC(=O)CSCC(=O)Nc2cc(C)on2)sc2cc(OC)ccc21 | 1.2 | 5.22µM* | 18.9 | 5.22µM* | -16.2%
C/C(=N\NC(=O)CCCNc1cccc(C)c1)c1ccncc1 | -2.7 | -17.5% | -4.6 | u | -2.9%
O=C(CCc1nnc(CCCc2ccccc2)o1)NC(C1CC1)C1CC1 | 33.4* | 23.8% | 55.2* | 24.2% | -7.0%
O=C(CNc1ccc(F)cc1)c1ccccc1 | 23.1* | u | 52.2 | -22.0% | -1.4%
O=c1[nH]c(SCc2ccccc2)nc2ccsc12 | 36.0* | 22.2% | 23.6 | 38.1% | x
CN(C)C(=O)Oc1ccnc2cc(Cl)ccc12 | 2.1 | -15.2% | -1.7 | 17.3% | -4.4%
CCN(CC)CCNC(=O)c1ccc(NC(=O)c2ccc(S(=O)(=O)N3CCCCCC3)cc2)cc1 | x | 1.65µM* | x | u | x
